Laboratory results: PubChem BioAssay (NCI)
Compounds without any hit were thinned out: in the full panel of roughly 79,000, 15% have a hit. Activity calls are given as the source filed them. Rule as the data show it: active = growth inhibition above about 70%; inactive = the rest.

experiment: NCI Yeast Anticancer Drug Screen. Data for the mec2-1 strain (AID 157); details: S. cerevisiae mec2-1 strain, at 50.0 µM, active compounds read high
Summary of the method: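 mec2-1 yeast strain, carrying an alteration in DNA damage repair or cell cycle control, was exposed to compounds; growth inhibition was measured relative to vehicle-treated controls.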

Compound | growth inhibition
Cc1ccc(S(=O)(=O)NNc2nc(N3CCOCC3)nc(N3CCOCC3)n2)cc1 | 15.4% (inactive)
O=C1OC(CC(=O)c2ccc(Cl)cc2Cl)C(Cl)=C1Cl (configuration not stated) | 53.4% (inactive)
CCOC(=O)c1ccc(-n2c(C)nc3ccc(Br)cc3c2=O)cc1 | 61.6% (inactive)
CCN(CC)CCOc1ccc(C=C2c3ccccc3-c3ccccc32)cc1 | 99.2% (active)
Cc1nn(C(=O)c2ccccc2O)c2c1C(c1ccc(O)cc1O)SC(N)=N2 (configuration not stated) | 22.6% (inactive)
CN(NC(=O)/C(=C/c1cc(Cl)cc(Cl)c1O)NC(=O)c1ccccc1)c1cnn(-c2ccccc2)c(=O)c1Cl | 39.2% (inactive)
Cn1c(=S)c2[nH]c(SCc3ccncc3)nc2n(C)c1=O | 59% (inactive)
O=C1N=c2ccc(Br)cc2=C1c1sc(=O)n(Cc2nc3ccccc3[nH]2)c1O | 54% (inactive)
N#C/C(=C\c1cccnc1)c1csc2ccccc12 | 88.8% (active)
Cc1nn(CCO)c(=O)c(C#N)c1C | 49% (inactive)
CN(/N=C/c1ccc(C(=O)O)cc1)C1=NCCCCN1 | 3.4% (inactive)
C=CCCCN1C(=O)C2C3c4ccccc4C(C=O)(c4ccccc43)C2C1=O (configuration not stated) | 30.7% (inactive)
CC(Cc1ccccc1)N1C(=O)C=CC1=O (configuration not stated) | 93.5% (active)
O=C(Nc1c(Cl)cc([N+](=O)[O-])cc1Cl)/C(=N\Nc1cccc(Cl)c1)c1c(O)c2ccccc2oc1=O | 18.1% (inactive)
C/C(=N/O)c1ccc2c(c1)C(=NO)c1cc(/C(C)=N/O)ccc1-2 | 94.7% (active)
CCCCCCCCCCCC(=O)NC(CCC(=O)O)C(=O)O (configuration not stated) | -8% (inactive)
O=C1c2ccccc2C(=O)c2c1cccc2[N+](=O)[O-] | 73% (active)
C/C=C\C=N\NC(N)=S | 83.7% (active)
Oc1c(Cl)cc(C(c2cc(Cl)c(O)c(Cl)c2)C(c2cc(Cl)c(O)c(Cl)c2)c2cc(Cl)c(O)c(Cl)c2)cc1Cl | 95.8% (active)
S=C1NC2=C(CSC/C2=C\c2ccccc2)C(c2ccccc2)N1 (configuration not stated) | 58.2% (inactive)
O=[N+]([O-])c1cccc2nc3ccccc3c(NCCNCCO)c12 | 51.2% (inactive)
COC12C=CC(CC1)c1c2c(O)c2ccncc2c1O (configuration not stated) | 56.7% (inactive)
